Compounds with a hit are over-represented: about 19% of the library has one in this group of screens.
Pf growth 96h: Primary qHTS for delayed death inhibitors of the malarial parasite plastid, 96 hour incubation; P. falciparum luciferase reporter growth, 96 h; Potency, µM (series often up to 28.7 µM), for the others: at the highest dose activity change, negative = inhibition, hits mostly inhibitors; 6.9% of 320,000 active; AID 504834, 2011; note: potency is the fitted concentration of half-maximal effect; % is set by controls: 0 for no effect and ±100 for the full control effect
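Parasite growth measured via integrated firefly luciferase reporter in P. falciparum. Infected erythrocytes at 2% hematocrit, 0.05% parasitemia final were treated 96 hours at 37 C under 5% CO2, and luminescence was read.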
Shiga toxin inh: A qHTS for Small Molecule Inhibitors of Shiga Toxin; 9.2% of 290,000 active; inhibition, % at 38.7 µM; Vero cells, Shiga toxin protein synthesis inhibition reporter; in the data active = inhibition mostly above about 28%, no sharp cut-off; inactive = mostly below about 43%; note: 0% is about no effect
Marburg entry inh: qHTS for inhibitors of binding or entry into cells for Marburg Virus | Marburg virus pseudotyped entry inhibition, cell reporter | Potency, µM (doses to about 37.8 µM), inactives show top-dose activity change, negative = inhibition, most hits filed as inhibitors | 1.8% of 300,000 active; calls by dose curve; tested in HEK293 cells; note: potency is the fitted concentration of half-maximal effect; % is set by controls: 0 for no effect and ±100 for the full control effect
Pf growth 48h: Primary qHTS for delayed death inhibitors of the malarial parasite plastid, 48 hour incubation; P. falciparum luciferase growth in erythrocytes, 48 h; Potency, µM (highest dose often 28.7 µM), inactives show at the highest dose activity change, negative = inhibition, usual class: inhibitors; 5.9% of 310,000 active; note: potency is the fitted concentration of half-maximal effect; % is set by controls: 0 for no effect and ±100 for the full control effect
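Cell-based growth assay: transgenic P. falciparum expressing firefly luciferase, cultured in red cells within RPMI 1640 containing 0.5% w/v Albumax, 24 mM bicarbonate and gentamycin. A drop in luciferase activity indicates inhibition.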
Cycloheximide cs: Cycloheximide Counterscreen for Small Molecule Inhibitors of Shiga Toxin; cell reporter, cycloheximide protein synthesis inhibition counterscreen; max response, %; 12% of 300,000 active; AID 2314, 2010; in the data active = max response mostly above about 13%, no sharp cut-off; inactive = mostly below about 14%; note: read at 38.3 µM for the half of the compounds with a filed dose; 0% is about no effect
LASV entry inh: qHTS for Inhibitors of binding or entry into cells for Lassa Virus | Potency, µM (titrated, usually from 37.9 µM), for inactives: at the highest dose activity change, negative = inhibition, actives largely listed as inhibitors | 1.2% of 300,000 active | Lassa virus pseudotype entry inhibition, cell reporter | AID 540256, 2011; calls by dose curve; tested in HEK293 cells; note: potency is the fitted concentration of half-maximal effect; % is set by controls: 0 for no effect and ±100 for the full control effect; nearly all actives have a fitted effect of over 50% in size
Numbers without * were called inactive; ? = inconclusive; · = no result given; [ ] = another dose, or the depositor's remark. Unless noted, calls come from the whole dose curve; as a rule, active = well fitted inhibition curve with a large enough effect; inconclusive = small, poorly fitted or top-dose-only effect, or another doubt; inactive = no such curve, though single readings can be large or run the other way.

SMILES | Pf growth 96h | Shiga toxin inh | Marburg entry inh | Pf growth 48h | Cycloheximide cs | LASV entry inh
COc1ccc(Nc2ncnc3ccc(C)cc23)cc1 | 11.7µM* | -3.2 | · | ? | 1.5 | ·
CC(C)c1ccc(NC(=O)N2c3ccccc3Sc3ccccc32)cc1 | · | · | 5.7%[46.1 µM] | · | · | -2.0%[46.1 µM]
CCOc1ccc(/C(O)=C2/C(=O)C(=O)N(c3nc(C)c(C)s3)C2c2ccco2)cc1 (stereo not drawn) | 37.3% | 122.9* | -9.7% | 43.5% | 17.5* | 4.4%
O=C(OCC1OC2OC3(CCCCC3)OC2C2OC3(CCCCC3)OC12)c1ccccc1 (stereo not drawn) | ? | -8.2 | 12.0% | ? | 0.4 | -9.9%
Cc1cc(=O)c(C(=O)O)nn1-c1cccc(C(F)(F)F)c1 | 25.2% | -8.4 | 0.8% | 22.6% | -2.7 | 3.0%
Cc1ccc(S(=O)(=O)c2nnn3c2nc(N2CCCC2)c2sccc23)cc1C | · | · | · | · | · | 9.2%[46.1 µM]
O=C(CCc1nnc(Cc2cccc(C(F)(F)F)c2)o1)NCCc1ccccc1F | 13.4% | 126.2* | · | 60.2% | 28.8* | ·
CCOC(=O)CSc1nc(-c2ccccc2)nc2ccc(C)cc12 | ? | -3.7 | · | 36.2% | -1.6 | ·
CCc1ccc(CN2CCC(n3nccc3NC(=O)c3ccc4c(c3)OCO4)CC2)cc1 | ? | -6.6 | 7.3% | ? | -2.5 | ?
COc1ccc(OC)c(C(=O)NC(CC(N)=O)c2ccc(NCCN3CCCC3)c([N+](=O)[O-])c2)c1 (stereo not drawn) | ? | -1.2 | · | -16.8% | -2.1 | ·
Cc1ccc(C)c(Nc2nc(-c3ccncc3)nc3ccccc23)c1 | -16.1% | -2.8 | · | 10.4µM* | 3.6 | ·
C=CCc1c(C)nc(C)nc1N/N=C/c1ccc(F)cc1 | -3.6% | -23.2 | 2.8%[46.1 µM] | · | -2.8 | 14.6%
COC(=O)c1c(C)n(-c2ccc(C)cc2)c2ccc(O)cc12 | 4.15µM* | -16.4 | ? | · | -6.3 | ?
Cc1oc(-c2ccccc2)nc1CC(=O)O | · | -15.8 | 9.4% | 7.4% | -0.8 | 9.0%
COc1ccc(OC)c(/C=N/NC(=O)c2cc3c(OC)cc(OC)cc3[nH]2)c1 | ? | 7.5 | ? | ? | 24.9 | ?
O=C(NCCCl)Nc1cccnc1Cl | -3.4% | 12.6 | -0.3%[46.1 µM] | 6.5% | 12.1* | 2.9%[46.1 µM]
CC(=O)c1ccccc1OCC(O)CN1CCN(CCN2C(=O)c3cccc4cccc(c34)C2=O)CC1 (stereo not drawn) | 10.5% | 9.8 | ? | ? | -3.6 | ?
Cc1cccc(NC(=O)CSc2c(C)cnc3c2c(=O)n(C)c(=O)n3C)c1C | · | · | · | · | · | 15.1%[46.1 µM]
C/C=C/COC(=O)c1[nH]c2c(c1C)C(=O)CC(c1ccc(N(C)C)cc1)C2 (stereo not drawn) | 17.0% | 19.7 | · | ? | 22.9* | ·
O=C(CNC(=O)c1cccc(Cl)c1)NCCCSc1ccccc1 | 0.7% | · | -1.8% | 2.3% | · | -21.5%
CCCn1cc(CN2CCC(n3nccc3NC(=O)c3ccc4c(c3)OCO4)CC2)c(C)n1 | 9.28µM* | 3.1 | · | 2.8% | -2.1 | ·
COc1ccc(C2(c3ccc(OC)cc3)NC(=O)N(CC(=O)Nc3ccc(C(N)=O)cc3)C2=O)cc1 | ? | -11.0 | -13.1%[46.1 µM] | ? | 4.9 | 9.2%
Cc1cccnc1NC(=O)Nc1cccc2ccccc12 | -79.8% | -2.0 | 16.0% | · | 13.1 | -5.5%
COc1ccc2nc(SCc3cccc(C)c3)nc(C)c2c1 | ? | 61.7* | ? | 133.5% | 27.2* | ?
O=C(/C=C/c1ccccc1)N1CCOCC1 | 3.29µM* | 6.4 | · | 18.3% | 13.7 | ·
SMILES | Pf growth 96h | Shiga toxin inh | Marburg entry inh | Pf growth 48h | Cycloheximide cs | LASV entry inh
COc1ccc(/C=N/NC(=O)c2cccs2)c2ccccc12 | · | · | -3.2% | · | · | ?
O=C(/C=C/c1ccc2c(c1)OCO2)NCc1ccncc1 | 35.1% | 31.2 | 1.6%[46.1 µM] | 28.9% | 11.1 | 10.4%[46.1 µM]
CC(=O)CSc1nnc(-c2ccc(S(=O)(=O)N3CCCC3)cc2)n1C | -1.3% | -2.5 | 7.1% | -24.3% | -6.7 | 4.2%
CCOc1cc(C#N)c(NC(=O)c2ccco2)cc1OCC | 14.7% | 25.1 | ? | 33.5% | -2.8 | -29.1%
COc1ccc2cnn(CCOc3cc(C)ccc3C(C)C)c(=O)c2c1OC | 10.4µM* | 19.8 | ? | ? | -2.0 | ?
COC(=O)[C@H](C)NC(=O)Nc1ccccc1C(F)(F)F | 2.2% | -16.1 | -1.5% | 20.5% | -4.6 | 6.3%
Cn1c(N)c(C(=O)COC(=O)c2cncc(Br)c2)c(=O)n(C)c1=O | 35.7% | 3.6 | 2.4%[46.1 µM] | 14.7% | 3.4 | 10.8%
Cc1ccc(C)c(NC(=O)COc2coc(CN3CCc4ccccc4C3)cc2=O)c1 | ? | · | ? | -17.7% | · | ?
COc1ccc(C(=O)CC(=O)C(=O)Nc2cccc(F)c2)cc1 | ? | 49.6* | 11.0%[46.1 µM] | · | 19.2* | -20.6%[46.1 µM]
CC(C)(C)C(=O)Nc1cc2nn(-c3ccccc3)nc2cc1Cl | 4.8% | 86.3* | 0.411µM* | · | 47.5* | 1.46µM*
CCCCCc1cc(=O)oc2c(C(CCN3CCCC(C)C3)c3ccc(N(C)C)cc3)c(OC)cc(OC)c12 (stereo not drawn) | 8.28µM* | 1.8 | · | ? | -2.9 | ·
CCSc1cc(C)nc2c(-c3ccc(Cl)cc3)c(C)nn12 | -2.0% | 19.2 | -2.3% | · | 4.4 | 5.9%
COc1ccccc1-c1cc(C(F)(F)F)nc(S(=O)(=O)CCCC(=O)Nc2cc(C)on2)n1 | 1.85µM* | -7.0 | ? | -9.0% | -3.7 | -2.6%
CC(SC1=NCCN1S(=O)(=O)c1ccccc1)c1ccccc1 (stereo not drawn) | 13.1µM* | -4.5 | · | -22.9% | 0.9 | ·
Cc1cc(C(=O)OCn2nnc3ccccc3c2=O)c(C)n1-c1ccccc1 | 1.85µM* | 68.9* | -2.6% | ? | 61.6* | ?
CSCC(=O)N1CCC(n2nccc2NC(=O)c2ccc3c(c2)OCO3)CC1 | ? | 62.0* | · | 13.6% | 36.4* | ·
COc1ccc(-c2cc(C(F)(F)F)n3nc(C(=O)N(C)Cc4ccccc4)cc3n2)cc1OC | -35.2%[5.75 µM] | 19.2 | · | 6.57µM* | 1.6 | ·
CCN(CC)S(=O)(=O)c1ccc2c(c1)c(=O)c(C(=O)NCCOC)cn2C | 5.3% | -9.9 | -8.1% | -4.9% | -4.7 | -0.8%
Cc1cccc(C(=O)NCCNC(=O)c2cnccn2)c1 | -4.8% | -6.5 | 16.8%[46.1 µM] | ? | -8.0 | -5.4%[46.1 µM]

Screening results from PubChem BioAssay.
